# Measured values from PubChem BioAssay AID488896 (Broad Institute, 2010).
# Hit rate of the full screen: of about 320,000 compounds, about 3,100 (0.97%) were called active. The sample as a whole holds a higher share of actives than the screen did. Unmarked numbers belong to inactive results.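 The calls were made as follows: active = mean replicate inhibition of at least 70% and a set share of replicates each scoring 70 or more; inconclusive = meets just one of the two criteria; inactive = fails both criteria.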
# Biological target: Scavenger receptor class B member 1 (Mus musculus) (UniProt Q61009)
# Assay: inhibitors of SR-BI mediated HDL lipid uptake, primary screen, ldlA[mSR-BI] cells, fluorescence, single point (AID 488896);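 also: 0% = median of neutral control wells and 100% = median of positive control wells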
# Details: ldlA[mSR-BI] CHO cells, DiI-HDL uptake fluorescence, 3 h; at 12.5 µM; hits give high values
# Chain of Scavenger receptor class B member 1 (Mus musculus) (Q61009 whole entry, looked up): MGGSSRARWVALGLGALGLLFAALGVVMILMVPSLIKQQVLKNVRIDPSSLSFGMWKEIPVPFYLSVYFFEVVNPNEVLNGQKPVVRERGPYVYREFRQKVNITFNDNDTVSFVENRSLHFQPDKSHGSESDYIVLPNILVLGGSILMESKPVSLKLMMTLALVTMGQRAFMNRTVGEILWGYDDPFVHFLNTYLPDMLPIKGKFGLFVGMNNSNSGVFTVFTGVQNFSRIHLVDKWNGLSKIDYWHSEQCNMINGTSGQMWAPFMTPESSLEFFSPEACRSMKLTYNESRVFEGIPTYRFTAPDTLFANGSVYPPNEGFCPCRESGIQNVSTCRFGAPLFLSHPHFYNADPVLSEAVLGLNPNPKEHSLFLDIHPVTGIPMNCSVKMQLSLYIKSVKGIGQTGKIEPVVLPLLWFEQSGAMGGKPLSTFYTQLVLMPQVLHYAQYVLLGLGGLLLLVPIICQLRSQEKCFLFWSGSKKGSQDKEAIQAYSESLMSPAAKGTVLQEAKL
row,Compound,inhibition
1,COc1cc2c(cc1CNC[C@H]1O[C@@H](n3cnc(C(N)=O)n3)[C@H](O)[C@@H]1O)OCO2,-13.6%
2,O=C(N/N=C/c1ccc(OC(=O)c2ccccc2Cl)cc1)c1ccc(O)cc1,44.4%
3,O=C(NCCc1ccc(F)cc1)c1n[nH]c2ccccc12,22.1%
4,CC(NC(=O)c1ccccc1)C(=O)OCC(=O)Nc1cccc(S(=O)(=O)N2CCCC2)c1 (stereo not given),-1.56%
5,COc1ccc(Nc2ccc3ccccc3c2)cc1,31.3%
6,O=C(N/N=C/c1ccccn1)c1ccc(S(=O)(=O)N2CCCCCC2)cc1,10.6%
7,O=C(O)/C=C\C(=O)Nc1ccc(OCc2ccccc2)cc1,-11.2%
8,O=C1C(=O)N(c2ccccc2)C(c2ccccc2)C1c1ccccc1 (stereo not given),3.47%
9,CCOC(=O)[C@H]1[C@H]2COc3ccc(Br)cc3[C@@H]2N2C(=O)CN(C)C(=O)[C@@]12C,-11.5%
10,NNc1cccc(C=Cc2ccccc2)cc1=O,16.6%
11,COc1ccc(CCNc2nc(-c3cccc(NC(C)=O)c3)cs2)cc1OC,75.5% (active)
12,COc1ccc(C)cc1Nc1nc(-c2c(C)[nH]c3ccccc23)cs1,77.1% (active)
13,O=C(Nc1c[nH]c(=O)[nH]c1=O)OCc1ccccc1,-8.08%
14,CNc1nc(=O)n(C2CCCO2)cc1C (stereo not given),0.704%
15,CCOc1ccc(NC(=O)CN(C)C(=O)CCSc2ccc(F)cc2)cc1OCC,39.6%
16,COc1ccc(Cl)cc1C=CC=NNC(=O)c1ccncc1,70%
17,COc1ccccc1NC(=O)c1cc(Cl)nc2ccccc12,66.5%
18,CN=c1scc(-c2cc(OC)ccc2OC)n1/N=C/c1c(C)[nH]c2ccccc12,77.2% (active)
19,COc1ccc(C(=O)Nc2ccc3nc(N4CCCCC4)cc(C)c3c2)cc1OC,44.3%
20,CCCn1c(C(O)c2ccc(OCC)cc2)nc2ccccc21 (stereo not given),14%
21,S=C(Nc1ccccc1)Nc1ccc2ccccc2c1,9.12%
22,O=C1NCC(c2ccccc2)(c2ccccc2)C(=O)N1,-22.9%
23,C=CCNC(=O)c1cc(-c2ccccc2O)on1,44.1%

row,Compound,inhibition
1,COc1ccc2c(c1)C(=O)CC(c1ccccc1)O2 (stereo not given),17.3%
2,CCCCN1CC(COCc2ccccc2)OCCS1(=O)=O (stereo not given),-17.3%
3,C/C(=N\NC(=O)c1ccc2ccccc2c1)c1cccnc1,-22.1%
4,CN(C(=O)c1cccc(NC(=O)Cc2cccc(NC(=O)C3CCCN(C(=O)C4CC4)C3)c2)c1)C1CCC1 (stereo not given),31.6%
5,O=C1/C(=C\c2ccc([N+](=O)[O-])cc2)CS(=O)(=O)C/C1=C/c1ccc([N+](=O)[O-])cc1,17.7%
6,Cc1ccc(SCc2c(C(=O)N/N=C/c3cccnc3)nnn2-c2nonc2N)cc1,-5.04%
7,O=C(N/N=C/c1ccc(OCC2COCCO2)cc1)c1ccc(Br)cc1 (stereo not given),74.1% (active)
8,COc1ccc(N=C2C=CC(=O)O2)cc1,-24.8%
9,COc1ccc(OC)c(Nc2nc(-c3ccc(O)c(O)c3)cs2)c1,108% (active)
10,Cc1cc(C(=O)NNC(=O)c2ccccc2O)c(C)o1,13.4%
11,COc1ccccc1N1CCN(C(=O)c2cc3c(-c4ccc(Cl)cc4)nn(C)c3s2)CC1,58.4%
12,Cc1nc(NC(=O)CN(C)S(=O)(=O)c2ccc(Cl)cc2)sc1C,2.99%
13,c1ccc2c(c1)OC1OC2Oc2ccccc21,-7.46%
14,CCc1ccc(C(=O)C(C)OC(=O)CN2C(=O)NC3(CCCC3)C2=O)cc1 (stereo not given),-13.5%
15,Cc1ccc(-c2csc(C(C#N)=C(O)CN3CCN(C(=O)c4ccco4)CC3)n2)cc1,4.1%
16,COc1ccc2nc(Nc3nc(-c4ccncc4)cs3)sc2c1,80.2% (active)
17,CC(C)(C)c1cc(C(=O)NN)n(Cc2ccc(Cl)cc2Cl)n1,80.1% (active)
18,COc1ccc(-c2c(C)cc3oc(=O)cc(-c4ccccc4)c3c2C)cc1OC,66.6%
19,COc1ccc(-c2csc(Cc3nc(O)cs3)n2)cc1,56.2%
20,CN(C)CCNC(=O)c1ccc(Cl)c2cc3ccccc3nc12,-8.43%
21,COc1ccc(C(CNC(=O)c2ccc(S(=O)(=O)Nc3ccccc3C)cc2)N2CCOCC2)cc1 (stereo not given),-2.84%
22,COc1cc(CNC2CCCC2)c(Br)cc1OCc1ccccc1,79.2% (active)
